According to PubChem BioAssay (Tox21):
Several values for one entry are separate records, joined by “and”; a condition that tells them apart may be missing. Identical values can stand only once. Records with an inconclusive call do not appear. Where a call stands in place of a potency, no number is given. A structure can be active in one record and inactive in another. Activity calls are given as the source filed them. Unless noted, calls follow the shape of the full dose curve.

What was measured:
[1] = target: Gonadotropin-releasing hormone receptor (Homo sapiens) (UniProt P30968); experiment: Human gonadotropin-releasing hormone receptor (GnRHR) small molecule agonists, calcium flux assay in GnRHR-HEK293 cells (AID 1920063); also: nearly all actives have a fitted effect of over 35% in size; also: potency is read from the fitted curve at half-maximal effect
Gonadotropin-releasing hormone receptor (Homo sapiens), sequence (P30968 whole entry, looked up): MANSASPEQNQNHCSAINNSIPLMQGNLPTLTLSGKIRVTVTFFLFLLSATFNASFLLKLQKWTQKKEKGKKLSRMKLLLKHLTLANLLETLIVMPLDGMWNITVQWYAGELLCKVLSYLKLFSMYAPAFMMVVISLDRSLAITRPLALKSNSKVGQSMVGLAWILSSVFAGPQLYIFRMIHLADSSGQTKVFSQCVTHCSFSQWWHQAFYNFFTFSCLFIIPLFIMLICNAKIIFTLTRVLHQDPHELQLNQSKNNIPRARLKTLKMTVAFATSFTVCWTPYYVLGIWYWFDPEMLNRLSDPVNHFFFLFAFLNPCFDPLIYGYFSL
Method in brief: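 We seeded human GnRHR-expressing HEK293 cells for 18 hours, loaded them with calcium dye for an hour at 37 C, added test compounds, and recorded fluorescence intensity kinetically for three minutes.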

[2] = target: KiSS-1 receptor (Homo sapiens) (UniProt Q969F8); experiment: Human kisspeptin (KISS1R) small molecule agonists, calcium flux assay in KISS1R-HEK293 cells (AID 1920064; active = well fitted activation curve with a large enough effect in the repeat runs; also: potency is read from the fitted curve at half-maximal effect)
KiSS-1 receptor (Homo sapiens), sequence (Q969F8 whole entry, looked up): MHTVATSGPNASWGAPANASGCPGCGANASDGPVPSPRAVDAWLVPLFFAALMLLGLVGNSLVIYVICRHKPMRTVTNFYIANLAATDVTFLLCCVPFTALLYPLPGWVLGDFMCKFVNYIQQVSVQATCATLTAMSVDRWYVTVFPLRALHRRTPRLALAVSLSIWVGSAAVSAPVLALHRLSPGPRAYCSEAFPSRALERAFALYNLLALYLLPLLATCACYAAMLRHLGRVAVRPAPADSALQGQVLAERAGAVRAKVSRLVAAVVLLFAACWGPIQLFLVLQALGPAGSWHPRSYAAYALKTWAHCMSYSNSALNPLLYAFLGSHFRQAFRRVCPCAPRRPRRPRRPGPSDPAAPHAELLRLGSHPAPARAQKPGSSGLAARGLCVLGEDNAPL
Method in brief: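 Kinetic calcium assay, 1 s sampling over 3 min at Ex/Em 480/540, in HEK293 cells engineered with human KISS1R; compounds delivered in DMSO after 1 h dye loading.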

[3] = G protein-coupled receptor (GPCR) small molecule agonists, calcium flux assay: HEK293 wild type cell line counter screen (AID 1920065)
Method in brief: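 Calcium-sensitive dye, loaded 1 h at 37 C into cells cultured 18 h, reports compound-evoked calcium release as fluorescence (Ex/Em 480/540), measured over 3 min. Agonist mode; 15-point titrations, triplicate.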

[4] = p53 small molecule agonists, cell-based qHTS assay with rat liver microsomes (AID 1963578)
Method in brief: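 Each plate received p53RE-bla cells, then compound, then rat liver microsomes and NADPH (both 0.5 mg/mL final). Plates were held 16 h at 37 C, and beta-lactamase activity was detected with LiveBLAzer over 2 h.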

[5] = p53 small molecule agonists, cell-based qHTS assay with human liver microsomes: qHTS cell viability counter screen (AID 1963579); also: nearly all actives have a fitted effect of over 45% in size; also: potency is read from the fitted curve at half-maximal effect
Method in brief: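 Tox21 library compounds, delivered from DMSO stocks, were tested on p53RE-bla cells together with 0.5 mg/mL human liver microsomes and 0.5 mg/mL NADPH (final) over 16 h at 37 C; CellTiter-Glo luminescence served as the cytotoxicity measure.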

[6] = p53 small molecule agonists, cell-based qHTS assay with rat liver microsomes: qHTS cell viability counter screen (AID 1963580); also: nearly all actives have a fitted effect of over 45% in size
Method in brief: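 In HCT-116 cells carrying a p53 response element-bla reporter, compounds were metabolically activated in situ by rat liver microsomes with NADPH over 16 h. Cell ATP content then served as the cytotoxicity measure.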

[7] = p53 small molecule agonists, cell-based qHTS assay: qHTS cell viability counter screen (AID 1963581); also: nearly all actives have a fitted effect of over 45% in size
Method in brief: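 Following 5 h attachment, HCT-116 p53RE-bla cells took up compound for 16 h at 37 C; the reporter was read with B/G FRET substrate (2 h RT), and viability then via CellTiter-Glo ATP luminescence.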

[8] = p53 small molecule agonists, cell-based qHTS assay (AID 1963582; active = well fitted activation curve with a large enough effect in the signal ratio in the repeat runs, not every such curve was filed as active; the % refers to the signal ratio)
Method in brief: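 In this cell-based concentration-response screen, a p53 response element drives beta-lactamase; cells received DMSO-borne compounds after 5 h culture and were incubated a further 16 h before FRET substrate development.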

[9] = target: 5-hydroxytryptamine receptor 2A (Homo sapiens) (UniProt P28223); experiment: 5-hydroxytryptamine receptor 2A (HTR2A) small molecule antagonists, cell-based qHTS assay (AID 1963586); also: nearly all actives have a fitted effect of over 45% in size; also: potency is read from the fitted curve at half-maximal effect
5-hydroxytryptamine receptor 2A (Homo sapiens), sequence (P28223 whole entry, looked up): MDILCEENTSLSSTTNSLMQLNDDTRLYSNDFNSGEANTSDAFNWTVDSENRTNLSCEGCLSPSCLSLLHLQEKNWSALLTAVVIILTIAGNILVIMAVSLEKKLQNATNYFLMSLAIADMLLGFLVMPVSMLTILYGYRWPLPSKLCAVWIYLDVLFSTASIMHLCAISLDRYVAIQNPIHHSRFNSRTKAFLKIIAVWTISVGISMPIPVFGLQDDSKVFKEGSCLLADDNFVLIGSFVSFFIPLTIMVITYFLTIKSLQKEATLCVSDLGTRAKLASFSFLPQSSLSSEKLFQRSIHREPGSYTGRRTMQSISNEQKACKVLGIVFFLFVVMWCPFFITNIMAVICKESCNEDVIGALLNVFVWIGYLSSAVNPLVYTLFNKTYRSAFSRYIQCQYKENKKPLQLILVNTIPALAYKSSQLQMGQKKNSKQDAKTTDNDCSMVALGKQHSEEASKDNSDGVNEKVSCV
Method in brief: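 Antagonist-mode intracellular calcium assay: DOI (4 nM) added after 5 min compound pre-incubation at room temperature to dye-loaded HTR2A-CHO cells. Fluorescence followed for 3 min, sampled every second.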

[10] = target: 5-hydroxytryptamine receptor 2A (Homo sapiens) (UniProt P28223); experiment: 5-hydroxytryptamine receptor 2A (HTR2A) small molecule agonists, cell-based qHTS assay (AID 1963587); also: nearly all actives have a fitted effect of over 30% in size; also: potency is read from the fitted curve at half-maximal effect
Method in brief: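 HTR2A-CHO cells, plated 18 h at 37 C/5% CO2, dye-loaded 1 h at 37 C; compounds in DMSO added by pin tool (agonist mode). Intracellular calcium flux read as kinetic fluorescence on FDSS over 2 min at 1 s intervals.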

[11] = target: Muscarinic acetylcholine receptor M1 (Homo sapiens) (UniProt P11229); experiment: Cholinergic receptor muscarinic 1 (CHRM1) small molecule antagonists, cell-based qHTS assay (AID 1963588); also: nearly all actives have a fitted effect of over 40% in size; also: potency is read from the fitted curve at half-maximal effect
Muscarinic acetylcholine receptor M1 (Homo sapiens), sequence (P11229 whole entry, looked up): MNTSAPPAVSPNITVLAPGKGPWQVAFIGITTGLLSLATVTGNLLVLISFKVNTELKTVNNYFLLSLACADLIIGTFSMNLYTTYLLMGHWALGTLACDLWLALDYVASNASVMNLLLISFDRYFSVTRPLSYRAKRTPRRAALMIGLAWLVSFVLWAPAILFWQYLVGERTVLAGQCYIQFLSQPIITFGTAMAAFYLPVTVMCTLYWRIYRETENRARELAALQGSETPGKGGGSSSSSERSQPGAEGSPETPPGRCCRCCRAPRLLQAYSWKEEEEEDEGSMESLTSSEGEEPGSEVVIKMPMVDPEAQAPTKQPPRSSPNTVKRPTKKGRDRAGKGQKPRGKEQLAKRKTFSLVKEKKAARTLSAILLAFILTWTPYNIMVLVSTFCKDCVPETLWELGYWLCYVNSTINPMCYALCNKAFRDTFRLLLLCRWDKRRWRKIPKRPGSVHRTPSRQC
Method in brief: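 CHRM1-CHO calcium-flux assay, antagonist mode. Cells were seeded 18 h, dye-loaded 1 h at 37 C and given compound for 5 min at RT, then acetylcholine was added at 50nM. FDSS fluorescence was read 3 min; 15 concentrations, three runs.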

[12] = target: Muscarinic acetylcholine receptor M1 (Homo sapiens) (UniProt P11229); experiment: Cholinergic receptor muscarinic 1 (CHRM1) small molecule agonists, cell-based qHTS assay (AID 1963589); also: nearly all actives have a fitted effect of over 35% in size
Method in brief: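 Measures agonist-induced intracellular calcium rise. Stable human CHRM1 CHO line, 1 h dye load at 37 C, compounds from DMSO, kinetic fluorescence read.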

[13] = cAMP Responsive Elements (CRE) small molecule agonists, cell-based qHTS assay (AID 1963590)
Method in brief: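 A CRE-responsive beta-lactamase reporter in HEK 293T cells was used. Treatment ran 3 h at 37 C; detection used LiveBLAzer B/G FRET substrate for 2 h at room temperature.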

[14] = cAMP Responsive Elements (CRE) small molecule antagonists, cell-based qHTS assay (AID 1963591; active = well fitted inhibition curve with a large enough effect in the signal ratio in the repeat runs, not every such curve was filed as active; the % refers to the signal ratio)
Method in brief: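 HEK293T cells carrying a CRE-driven beta-lactamase reporter receive compound and NKH477 (0.25 uM final) for 3 h. Fluorescence from LiveBLAzer B/G FRET substrate is read after 2 h at room temperature.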

[15] = target: Beta-2 adrenergic receptor (Homo sapiens) (UniProt P07550); experiment: Adrenergic beta2 receptor (ADRB2) small molecule antagonists, cell-based qHTS assay (AID 1963592); also: series mostly up to about 92 µM; nearly all actives have a fitted effect of over 50% in size
Beta-2 adrenergic receptor (Homo sapiens), sequence (P07550 whole entry, looked up): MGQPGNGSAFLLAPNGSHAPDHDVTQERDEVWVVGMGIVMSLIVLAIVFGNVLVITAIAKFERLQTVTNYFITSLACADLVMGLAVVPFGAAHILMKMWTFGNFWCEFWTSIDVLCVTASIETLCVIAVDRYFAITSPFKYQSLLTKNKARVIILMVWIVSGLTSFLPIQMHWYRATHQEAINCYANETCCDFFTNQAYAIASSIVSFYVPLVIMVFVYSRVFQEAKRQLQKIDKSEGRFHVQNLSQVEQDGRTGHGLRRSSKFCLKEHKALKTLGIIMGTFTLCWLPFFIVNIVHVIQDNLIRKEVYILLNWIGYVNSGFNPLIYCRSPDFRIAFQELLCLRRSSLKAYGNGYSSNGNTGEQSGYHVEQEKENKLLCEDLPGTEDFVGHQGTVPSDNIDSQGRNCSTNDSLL
Method in brief: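 Cells (CHO, stable ADRB2 overexpression) incubated 18-20hr at 37C; compounds added from DMSO; agonist mix (1nM isoproterenol, 100uM IBMX, 25uM Ro-20-1724) added; 0.5hr RT; d2-cAMP and anti-cAMP-cryptate added; 1hr RT; 665/615 nm read.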

[16] = target: D(2) dopamine receptor (Homo sapiens) (UniProt P14416); experiment: Dopamine D2 receptor (DRD2) small molecule agonists, cell-based qHTS assay (AID 1963594); also: nearly all actives have a fitted effect of over 35% in size
D(2) dopamine receptor (Homo sapiens), sequence (P14416 whole entry, looked up): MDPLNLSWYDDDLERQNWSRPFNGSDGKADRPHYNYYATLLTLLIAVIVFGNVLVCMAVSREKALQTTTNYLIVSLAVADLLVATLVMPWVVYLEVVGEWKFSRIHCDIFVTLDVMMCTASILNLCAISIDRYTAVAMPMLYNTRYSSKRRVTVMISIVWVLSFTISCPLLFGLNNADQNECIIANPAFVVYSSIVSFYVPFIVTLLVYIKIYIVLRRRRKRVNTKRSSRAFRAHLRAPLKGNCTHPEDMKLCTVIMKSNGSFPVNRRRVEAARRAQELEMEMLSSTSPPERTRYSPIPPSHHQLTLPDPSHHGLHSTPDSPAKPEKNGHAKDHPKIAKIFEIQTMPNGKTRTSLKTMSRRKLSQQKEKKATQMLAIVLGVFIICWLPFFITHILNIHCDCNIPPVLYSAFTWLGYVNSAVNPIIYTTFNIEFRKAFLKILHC
Method in brief: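 HEK293 cells stably expressing DRD2 were cultured 24 h at 37 C, then given Ro20-1724 (0.1 mM final) and compounds for 10 min at room temperature. NKH477 (200nM) was then added for 30 min. cAMP was read by HTRF.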

[17] = target: D(2) dopamine receptor (Homo sapiens) (UniProt P14416); experiment: Dopamine D2 receptor (DRD2) small molecule antagonists, cell-based qHTS assay (AID 1963595; active = well fitted inhibition curve with a large enough effect in the signal ratio in the repeat runs, with a control signal flat; the % refers to the signal ratio)
Method in brief: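 HEK293 cells stably expressing DRD2 were preincubated with 0.1 mM Ro20-1724, then with compound for 10 min at room temperature. Cells were stimulated with 200 nM NKH477 plus 12 nM quinpirole for 30 min, and cAMP was read by HTRF.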

[18] = Nuclear factor erythroid 2-related factor 2/antioxidant responsive element (Nrf2/ARE) small molecule agonists: luciferase reporter gene qHTS assay in human keratinocytes (AID 1919969); also: nearly all actives have a fitted effect of over 35% in size
[19] = p53 small molecule agonists, cell-based qHTS assay with human liver microsomes (AID 1963577);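 also: p53 response element beta-lactamase reporter cells with liver microsomes plus NADPH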
Method in brief: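 Metabolically competent format: test substances, human liver microsomes and NADPH (both 0.5 mg/mL final) incubated with p53RE-bla cells 16 h at 37 C. Beta-lactamase reporter signal then quantified by fluorescence.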

[20] = target: Beta-2 adrenergic receptor (Homo sapiens) (UniProt P07550); experiment: Adrenergic beta2 receptor (ADRB2) small molecule agonists, cell-based qHTS assay (AID 1963593);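 also: CHO cells stably overexpressing human ADRB2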
Method in brief: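 CHO cells stably over-expressing ADRB2 were plated overnight at 37C, then dosed with compounds plus a stimulation mix containing 100uM IBMX and 25uM Ro-20-1724 for 0.5hr at room temperature. cAMP was measured by HTRF competition, 1hr.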

| Structure (SMILES) | Potency [1] | Potency [2] | Potency [3] | Potency [4] | Potency [5] | Potency [6] | Potency [7] | Potency [8] | Potency [9] | Potency [10] | Potency [11] | Potency [12] | Potency [13] | Potency [14] | Potency [15] | Potency [16] | Potency [17] | Potency [18] | Potency [19] | Potency [20] |
| --- | --- | --- | --- | --- | --- | --- | --- | --- | --- | --- | --- | --- | --- | --- | --- | --- | --- | --- | --- | --- |
| O=C(O)c1ccccc1C(=O)Nc1cccc2ccccc12 | inactive | inactive | inactive | inactive | inactive | inactive | inactive | inactive | inactive | inactive | inactive | inactive | inactive | inactive | inactive | inactive | inactive | – | – | – |
| O=C(N[C@@H]1N=C(c2ccccc2F)c2cccc3c2N(CC3)C1=O)c1cc2ccccc2[nH]1 | – | 15.1 µM (active) | – | inactive | – | inactive | inactive | – | – | 13.4 µM (active) | inactive | inactive | inactive | inactive | inactive | inactive | – | inactive | inactive | inactive |
| ClC1=C(Cl)[C@]2(Cl)[C@@H]3[C@H]4C[C@H]([C@@H]5O[C@H]45)[C@@H]3[C@@]1(Cl)C2(Cl)Cl | inactive | inactive | inactive | inactive | inactive | inactive | inactive | inactive | – | – | – | – | – | – | – | inactive | inactive | – | – | – |
| CC(=O)c1cc2c(cc1C)C(C)(C)C(C)CC2(C)C (configuration not stated) | inactive | inactive | inactive | inactive | inactive | inactive | inactive | inactive | inactive | inactive | inactive | – | – | inactive | inactive | inactive | inactive | – | inactive | – |
| O=c1[nH]c2ccccc2n1CCCN1CCC(n2c(=O)[nH]c3cc(Cl)ccc32)CC1 | inactive | inactive | inactive | inactive | inactive | inactive | inactive | – | – | – | – | – | – | – | – | – | – | – | – | – |
| O=C(CBr)OCc1ccccc1 | inactive | inactive | inactive | inactive | inactive | – | – | inactive | inactive | inactive | – | inactive | inactive | inactive | inactive | inactive | inactive | – | inactive | – |
| O=C(O)COc1nc(Cl)c(Cl)cc1Cl | inactive | inactive | inactive | inactive | – | inactive | – | – | – | inactive | inactive | inactive | – | – | – | – | – | – | inactive | – |
| BrC(Br)C(Br)(Br)Br | – | inactive | – | inactive | inactive | inactive | inactive | – | inactive | 55.3 µM (active) | inactive | inactive | – | – | inactive | inactive | inactive | inactive | inactive | – |
| CC(C)[C@@H](C(=O)O[C@@H](C#N)c1cccc(Oc2ccccc2)c1)c1ccc(Cl)cc1 | – | inactive | inactive | inactive | inactive | – | inactive | inactive | inactive | inactive | inactive | inactive | – | inactive | inactive | inactive | inactive | inactive | inactive | inactive |
| CC1CCCCC1NC(=O)Nc1ccccc1 (configuration not stated) | inactive | inactive | inactive | inactive | – | – | – | – | inactive | inactive | inactive | inactive | inactive | inactive | inactive | inactive | inactive | – | inactive | inactive |
| CC(C)(C)C(O)C(Oc1ccc(-c2ccccc2)cc1)n1cncn1 (configuration not stated) | inactive | inactive | inactive | inactive | – | – | inactive | inactive | inactive | inactive | inactive | inactive | inactive | inactive | inactive | inactive | inactive | – | inactive | – |
| CC(O)C#N (configuration not stated) | inactive | inactive | inactive | inactive | inactive | inactive | inactive | – | inactive | inactive | – | – | inactive | inactive | inactive | inactive | inactive | – | inactive | inactive |
| CCC(C)c1cccc(C(C)CC)c1O (configuration not stated) | inactive | inactive | inactive | inactive | inactive | – | inactive | inactive | – | inactive | – | inactive | – | – | inactive | inactive | inactive | – | inactive | – |
| Clc1cc(Cl)c(-c2cc(Cl)c(Cl)cc2Cl)cc1Cl | inactive | inactive | inactive | inactive | inactive | inactive | inactive | inactive | inactive | inactive | inactive | inactive | inactive | inactive | inactive | inactive | inactive | – | – | – |
| O=C(O)c1cc(I)cc(I)c1I | – | inactive | – | inactive | inactive | inactive | inactive | – | inactive | inactive | inactive | inactive | – | – | inactive | inactive | inactive | inactive | inactive | inactive |
| CC(C)(c1cc(Cl)c(O)c(Cl)c1)c1cc(Cl)c(O)c(Cl)c1 | 38.9 µM (active) | inactive | inactive | inactive | 40.8 µM (active) | inactive | inactive | – | inactive and 13.3 µM (active) | 55 µM (active) and 24.5 µM (active) | 33.4 µM (active) and inactive | inactive | – | inactive | inactive | inactive | inactive | – | inactive | – |
| CN(C1CCCCC1)C1CCCCC1 | – | inactive | inactive | – | inactive | inactive | inactive | – | inactive | inactive | inactive | inactive | inactive | inactive | inactive | inactive | inactive | inactive | – | – |
